The full ranking holds about 8,300 sequences; the median of “log2 fold change of degron read counts, EGFP-low vs EGFP+ sorted cells (limma voom), compound-induced degradation” is about -1.1, and the highest 2% start at about 3.2. The entries come from a sample that favours the highest values as a whole.
T1: CRBN, Q96SW2
T1 chain: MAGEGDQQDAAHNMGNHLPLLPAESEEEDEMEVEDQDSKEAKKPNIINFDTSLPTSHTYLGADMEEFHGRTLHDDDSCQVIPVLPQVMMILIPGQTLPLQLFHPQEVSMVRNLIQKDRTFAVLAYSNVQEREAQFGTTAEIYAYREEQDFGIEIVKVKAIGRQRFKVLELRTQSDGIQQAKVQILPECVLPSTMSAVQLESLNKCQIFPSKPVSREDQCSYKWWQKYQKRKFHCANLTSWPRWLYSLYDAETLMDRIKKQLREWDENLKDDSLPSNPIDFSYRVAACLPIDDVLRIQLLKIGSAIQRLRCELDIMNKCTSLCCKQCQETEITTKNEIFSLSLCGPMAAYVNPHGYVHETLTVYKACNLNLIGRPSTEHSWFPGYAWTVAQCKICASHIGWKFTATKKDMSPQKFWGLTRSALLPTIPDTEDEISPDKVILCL

B1: 46F_47M_49N_50Q_52G_53H_54W_55F_67L_, Q9UKT9 (peptide)
chain: FMCNQCGHWFTQKGNLLRHIKL
B2: 46F_47D_49N_50Q_52G_53A_54N_55F_67L_, Q9UKT9 (peptide)
chain: FDCNQCGANFTQKGNLLRHIKL
B3: 46F_47C_49E_50I_52G_53A_54R_55F_67L_, Q9UKT9 (peptide)
chain: FCCEICGARFTQKGNLLRHIKL
B4: 46F_47S_49E_50I_52G_53A_54L_55F_67L_, Q9UKT9 (peptide)
chain: FSCEICGALFTQKGNLLRHIKL
B5: 46F_47S_49E_50I_52G_53A_54R_55F_67L_, Q9UKT9 (peptide)
chain: FSCEICGARFTQKGNLLRHIKL
B6: 46F_47K_49E_50I_52G_53A_54R_55F_67L_, Q9UKT9 (peptide)
chain: FKCEICGARFTQKGNLLRHIKL
B7: 46F_47G_49E_50I_52G_53A_54R_55F_67L_, Q9UKT9 (peptide)
chain: FGCEICGARFTQKGNLLRHIKL
B8: 46F_47N_49E_50I_52G_53A_54R_55F_67L_, Q9UKT9 (peptide)
chain: FNCEICGARFTQKGNLLRHIKL
B9: 46F_47D_49P_50I_52G_53R_54E_55F_67L_, Q9UKT9 (peptide)
chain: FDCPICGREFTQKGNLLRHIKL
B10: 46F_47Q_49P_50I_52G_53H_54K_55F_67L_, Q9UKT9 (peptide)
chain: FQCPICGHKFTQKGNLLRHIKL
B11: 46F_47D_49D_50I_52G_53A_54T_55F_67L_, Q9UKT9 (peptide)
chain: FDCDICGATFTQKGNLLRHIKL
B12: 46F_47I_49N_50Q_52G_53A_54G_55F_67L_, Q9UKT9 (peptide)
chain: FICNQCGAGFTQKGNLLRHIKL
B13: 46F_47Y_49P_50I_52G_53H_54N_55F_67L_, Q9UKT9 (peptide)
chain: FYCPICGHNFTQKGNLLRHIKL
B14: 46L_47V_49P_50I_52G_53F_54P_55C_67L_, Q9UKT9 (peptide)
chain: LVCPICGFPCTQKGNLLRHIKL
B15: 46L_47A_49P_50I_52G_53F_54S_55C_67L_, Q9UKT9 (peptide)
chain: LACPICGFSCTQKGNLLRHIKL
B16: 46L_47D_49P_50I_52G_53F_54S_55C_67L_, Q9UKT9 (peptide)
chain: LDCPICGFSCTQKGNLLRHIKL
B17: 46L_47L_49P_50I_52G_53F_54S_55C_67L_, Q9UKT9 (peptide)
chain: LLCPICGFSCTQKGNLLRHIKL
B18: 46L_47S_49P_50I_52G_53F_54S_55C_67L_, Q9UKT9 (peptide)
chain: LSCPICGFSCTQKGNLLRHIKL
B19: 46L_47G_49P_50I_52G_53F_54S_55C_67L_, Q9UKT9 (peptide)
chain: LGCPICGFSCTQKGNLLRHIKL
B20: 46L_47H_49P_50I_52G_53F_54S_55C_67L_, Q9UKT9 (peptide)
chain: LHCPICGFSCTQKGNLLRHIKL
B21: 46L_47E_49P_50I_52G_53F_54S_55C_67L_, Q9UKT9 (peptide)
chain: LECPICGFSCTQKGNLLRHIKL
B22: 46L_47G_49P_50I_52G_53F_54E_55C_67L_, Q9UKT9 (peptide)
chain: LGCPICGFECTQKGNLLRHIKL
B23: 46L_47K_49P_50I_52G_53F_54S_55C_67L_, Q9UKT9 (peptide)
chain: LKCPICGFSCTQKGNLLRHIKL
B24: 46L_47M_49P_50I_52G_53F_54S_55C_67L_, Q9UKT9 (peptide)
chain: LMCPICGFSCTQKGNLLRHIKL
B25: 46L_47I_49P_50I_52G_53F_54S_55C_67L_, Q9UKT9 (peptide)
chain: LICPICGFSCTQKGNLLRHIKL

Target: T1, CRBN, Q96SW2
Experiment: log2 fold change of degron read counts, EGFP-low vs EGFP+ sorted cells (limma voom), compound-induced degradation; higher = more compound-induced degradation of the degron-EGFP fusion; degrons are variants of IKZF1/3 zinc finger 2; compound dose not given here
Conditions: Jurkat, 18 h
Method: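 Pooled library of 8380 IKZF3 ZF2 degron mutants (positions 146-167 varied within the IKZF3 130-189 degron; only the varied core is printed, flanks not printed) fused to EGFP with IRES-mCherry, lentivirally expressed in Jurkat cells. mCherry+ cells were treated with one IMiD compound for 18 h (dose not stated) and FACS-sorted into EGFP-low and EGFP+ populations. Degron sequences were counted by NGS, and log2FC (EGFP-low vs EGFP+) was estimated by limma voom over 3 biological replicates.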

[1] = compound: compound 19 (5-tert-butyl-thalidomide)
[2] = compound: compound 22 (5-morpholino-thalidomide)
[3] = compound: compound 33 (diphenyl IMiD analogue)
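Note: pooled lentiviral library of zinc finger degron-EGFP fusions in mCherry-positive Jurkat cells, FACS-sorted after compound exposure, with degron abundance counted by next-generation sequencing.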

Row | Sequence | log2 fold change of degron read counts [1] | log2 fold change of degron read counts [2] | log2 fold change of degron read counts [3] | log2 fold change of degron read counts (compound: thalidomide)
1 | B1 | -2.24 | -2.49 | -2.26 | -2.73
2 | B2 | -2.41 | -2.24 | -2.07 | -2.31
3 | B3 | 3.25 | 3.01 | 1.66 | 3.08
4 | B4 | 0.851 | 0.0276 | 2.41 | -0.115
5 | B5 | 3.25 | 2.89 | 0.489 | 2.12
6 | B6 | -1.5 | -3.6 | -3.25 | -1.17
7 | B7 | 3.15 | 2.26 | -0.576 | 1.48
8 | B8 | 2.49 | 0.909 | -0.686 | 0.645
9 | B9 | -1.43 | -1.65 | -0.206 | 0.273
10 | B10 | -1.95 | -1.73 | -1.82 | 0.342
11 | B11 | -0.229 | -1.86 | -1.66 | -1.78
12 | B12 | -2.57 | -1.54 | -0.787 | -0.966
13 | B13 | -1.61 | -1.84 | -0.993 | -1.92
14 | B14 | 0.138 | 1.61 | 0.747 | 1.9
15 | B15 | 3.69 | 3.18 | 2.48 | 2.94
16 | B16 | 1.61 | 0.446 | 1.19 | 2.17
17 | B17 | 1.38 | 0.88 | 1.79 | 2.5
18 | B18 | 3.04 | 3.05 | 2.54 | 2.8
19 | B19 | 3.62 | 2.62 | 2.12 | 1.55
20 | B20 | 3.33 | 3.49 | 2.83 | 2.54
21 | B21 | 1.9 | 0.453 | 2.42 | 3.62
22 | B22 | 1.95 | 0.368 | 0.47 | 0.369
23 | B23 | 1.33 | -0.186 | -0.695 | 1.64
24 | B24 | 1.63 | 2.78 | 2.99 | 2.69
25 | B25 | 0.996 | 3.08 | 2.1 | 3.18
